Screening results: PubChem, National Center for Advancing Translational Sciences (NCATS)
MmCpn inh: Inhibitors of TCP-1 ring complex (TRiC) of Methanococcus maripaludis (MmCpn): qHTS; Chaperonin Mm-Cpn (Methanococcus maripaludis); AID 504842, 2011; 0.031% of 330,000 active; purified Mm-Cpn ATPase, ADP Transcreener TR-FRET; Potency, µM (highest dose often 76.9 µM), actives largely listed as inhibitors; also: nearly all actives have a fitted effect of over 80% in size
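Purified archaeal chaperonin (25 nM final) was preincubated with compound for 10 min at 37°C, then ATP (10 uM final) was added for 30 min at 37°C in Tris pH 7.4/KCl/MgCl2/DTT buffer. ADP was quantified by HTRF Transcreener TR-FRET.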
CCT chaperon mod: High-Throughput Screening for Modulators of Cytosolic Chaperonin Activity; purified chaperonin ATPase assay, HTRF ADP detection, 30 min; activity change, % (concentration not given with the values), hits read low; 0.3% of 360,000 active; AID 651819, 2012; in the data active = activity change below about -30%
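ATPase activity: ADP formed was measured by HTRF Transcreener (665/615 nm ratio) after 30 min at 37 deg C with 10 uM ATP. Compounds screened at one 76 uM concentration against 40 or 20 nM TRiC in Tris pH 7.4/KCl/MgCl2/DTT buffer.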
ALOX12 inh: Primary qHTS assay for inhibitors of human arachidonate 12S-lipoxygenase (ALOX12): Round 2 | Polyunsaturated fatty acid lipoxygenase ALOX12 (Homo sapiens), P18054 | purified 12hLO, xylenol orange hydroperoxide absorbance | Potency, µM (series often up to 108 µM), actives largely listed as inhibitors | 1.1% of 580,000 active
Target sequence (P18054 whole entry, looked up): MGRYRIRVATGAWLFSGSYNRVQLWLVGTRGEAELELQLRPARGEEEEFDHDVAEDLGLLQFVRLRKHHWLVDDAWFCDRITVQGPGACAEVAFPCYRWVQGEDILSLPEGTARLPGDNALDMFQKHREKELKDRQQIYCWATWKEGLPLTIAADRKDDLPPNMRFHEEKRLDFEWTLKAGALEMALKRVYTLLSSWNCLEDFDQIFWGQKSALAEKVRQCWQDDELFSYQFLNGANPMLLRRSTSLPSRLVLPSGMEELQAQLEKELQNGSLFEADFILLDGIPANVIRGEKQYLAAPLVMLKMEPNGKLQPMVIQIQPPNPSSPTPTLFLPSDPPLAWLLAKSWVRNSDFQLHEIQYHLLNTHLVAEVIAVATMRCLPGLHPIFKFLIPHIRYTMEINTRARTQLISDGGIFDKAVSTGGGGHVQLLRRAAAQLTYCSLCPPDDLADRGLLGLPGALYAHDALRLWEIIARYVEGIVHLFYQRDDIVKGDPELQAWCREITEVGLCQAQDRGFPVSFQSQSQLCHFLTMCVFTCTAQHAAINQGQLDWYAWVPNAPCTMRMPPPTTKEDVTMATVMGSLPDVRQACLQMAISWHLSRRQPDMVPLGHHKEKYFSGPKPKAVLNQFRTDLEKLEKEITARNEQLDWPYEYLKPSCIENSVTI
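Hydroperoxide product was detected by ferrous iron/xylenol orange as the 573 to 405 nm absorbance ratio. Arachidonic acid at 40 uM (final) was turned over for 30 min at room temperature by 150 nM human 12hLO, pH 7.0 Hepes buffer, after 15 min compound preincubation.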
S-ASM inh: Inhibitors of Secretory Acid Sphingomyelinase (S-ASM): qHTS. Sphingomyelin phosphodiesterase (Homo sapiens), P17405. placental ASM, HMU-PC fluorogenic substrate, 60 min. Potency, µM (series often up to 57.5 µM), actives largely listed as inhibitors. 0.006% of 340,000 active
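Human placenta-derived ASM enzyme was preincubated with compound for 10 minutes at room temperature, then given fluorogenic substrate HMU-PC0 (9 uM final) for 60 minutes at 37 °C; a pH 10 stop preceded fluorescence reading at Ex 386/Em 447 nm.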
PINK1 modulator: A Quantitative High throughput Screen to Identify Chemical Modulators of PINK1 Expression; PINK1 immunofluorescence, high-content cytometry, 24 h; Potency, µM (titrated, usually from 76.6 µM), actives largely listed as activators; 0.2% of 410,000 active; active = well fitted activation curve with a large enough effect; inconclusive = small, poorly fitted or top-dose-only effect; cell line not stated here; also: nearly all actives have a fitted effect of over 65% in size
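Readout is PINK1 immunofluorescence, quantified alongside mitochondrial, cell and nuclear markers by laser-scanning microplate cytometry. Cells from a stable line were exposed to compound titrations (5 concentrations) for 24 hours, with CCCP controls.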
p53 reactivation: qHTS assay for re-activators of p53 using a Luc reporter; H1299 p53-A138V BP100-luciferase reporter, luminescence, 24 h; Potency, µM (titrated, usually from 92.2 µM), actives largely listed as activators; 0.063% of 320,000 active; AID 504706, 2011; also: nearly all actives have a fitted effect of over 45% in size
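H1299 (p53-null), stable ts p53-A138V + BP100-Luc; 1000 cells/well, Opti-MEM/10% FBS; cpd 4 pt, 1:5; 24 h, 37 deg C, 5% CO2; detection reagent 10 min RT; luminescence.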
Each line names hits and unclear results; the compound was inactive in the other large screens; ! = not active in a repeat. Most compounds without a hit are left out; they make up all but 1.4% or so of the library. Unless noted, calls follow the shape of the dose curve; as a rule, active = well fitted curve in the direction sought with a large enough effect; inconclusive = small, poorly fitted or top-dose-only effect, or another doubt; inactive = no such curve, though single readings can be large; an effect the other way counts as inactive or inconclusive.

CC1CCCC(NC(=S)NC(=O)c2ccccc2Br)C1C (configuration not stated)	ALOX12 inh 22.4µM, PINK1 modulator inconclusive, p53 reactivation inconclusive
CCN(CC)CCNC(=O)c1cn(CC)c2ccc(S(=O)(=O)N3CCOCC3)cc2c1=O	none
CN(C)c1ccc(/C=C/c2cc(/C=C/c3ccc(N(C)C)cc3)c3ccccc3n2)cc1	none (no result: MmCpn inh, CCT chaperon mod, ALOX12 inh, S-ASM inh, p53 reactivation)
CCN(CC)c1ccc(/C=N/Nc2nc3ccccc3[nH]2)c(O)c1	CCT chaperon mod -31, ALOX12 inh inconclusive, PINK1 modulator inconclusive, p53 reactivation 18µM
COc1cc(NC(=S)NC(=O)c2ccc(C)cc2C)ccc1NC(=O)c1cccs1	ALOX12 inh 5µM
COc1ccc(NS(=O)(=O)c2ccc(-c3cnc(C4CC4)o3)cc2)cc1	none (no result: MmCpn inh, CCT chaperon mod, S-ASM inh, PINK1 modulator, p53 reactivation)
Cc1c(C(=O)NNC(=O)c2csc(N3CCOCC3)n2)oc2ccc(Br)cc12	ALOX12 inh 40µM (no result: MmCpn inh, S-ASM inh, p53 reactivation)
O=c1oc2c(-c3ccc([N+](=O)[O-])cc3)cc(O)cc2s1	ALOX12 inh 39.8µM
CCCCN(CCCC)CCNC(=O)c1cn(CC)c2ccc(S(=O)(=O)N3CCCC3)cc2c1=O	CCT chaperon mod -81.6
CCN1C(=NCCCOC(C)C)N[C@@H](CCc2ccccc2)[C@H](C(=O)NCCCOC(C)C)[C@H]1C	ALOX12 inh inconclusive, PINK1 modulator 22.4µM
COc1ccc(-c2cccc(-c3nc4ccc(Cl)cn4c3NC3CCCCC3)c2)cc1	ALOX12 inh 7.1µM
CC[N+]1(CC)CC2CCC(C)(C1)C2(C)C (configuration not stated)	ALOX12 inh 44.7µM
CCCCN(CC)CCCNC(=O)c1cn(C)c2ccc(S(=O)(=O)N(C)C3CCCCC3)cc2c1=O	none
Oc1c(Cl)cc(Cl)cc1C1Nc2ccccc2-n2cccc21 (configuration not stated)	none
CCCNC(=O)COC(=O)Cc1nn(C)c(=O)c2ccccc12	none (no result: MmCpn inh, CCT chaperon mod, S-ASM inh, PINK1 modulator, p53 reactivation)
CCN(CC)C(=O)c1ccc2oc(CN3CCN(C(=O)Nc4cccc(F)c4)CC3)nc2c1	none (no result: MmCpn inh, CCT chaperon mod, S-ASM inh, PINK1 modulator, p53 reactivation)
CCOCCCNC(=O)c1cn(CC)c2ccc(S(=O)(=O)N3CCCC3)cc2c1=O	CCT chaperon mod -51.8
CCc1cccc(C)c1NC(=O)Cn1nc(C(=O)O)c2ccccc2c1=O	ALOX12 inh 15.8µM (no result: MmCpn inh, CCT chaperon mod, S-ASM inh, PINK1 modulator, p53 reactivation)
O=C(/C=C/c1c(F)cccc1Cl)N1CCc2ccccc2C1	ALOX12 inh 5.6µM
O=C(NNC(=S)NC1CCCCC1)c1ccccc1Br	none
CCCCC1=CC2=CC(=O)C(C)(OC(=O)CC)C(=O)C2=CO1 (configuration not stated)	ALOX12 inh 35.5µM (no result: MmCpn inh, p53 reactivation)
CC(C=O)Cc1ccc(C(C)C)cc1 (configuration not stated)	none (no result: MmCpn inh, CCT chaperon mod, S-ASM inh, PINK1 modulator, p53 reactivation)
O=C1C=C(NCCc2cc(Br)c(O)c(Br)c2)C(=O)c2ncccc21	ALOX12 inh 35µM, PINK1 modulator inconclusive (no result: MmCpn inh, p53 reactivation)
CCc1c(C)sc(NC(=O)C2CC3CCC2C3)c1C#N (configuration not stated)	ALOX12 inh 15.8µM (no result: MmCpn inh, CCT chaperon mod, S-ASM inh, PINK1 modulator, p53 reactivation)
Fc1ccc(-c2[nH]ncc2CNCc2cccc(Cn3cccn3)c2)cc1	ALOX12 inh 18µM (no result: MmCpn inh, CCT chaperon mod, S-ASM inh, PINK1 modulator, p53 reactivation)
COc1cccc(C(=O)C2COC(=O)C2)c1 (configuration not stated)	none (no result: MmCpn inh, CCT chaperon mod, S-ASM inh, PINK1 modulator, p53 reactivation)
Cn1c(=O)[nH]c(=O)c2c1nc(N1CCN(Cc3ccc(F)cc3)CC1)n2C/C=C/c1ccccc1	none (no result: MmCpn inh, CCT chaperon mod, S-ASM inh, PINK1 modulator, p53 reactivation)
CCc1cccc(CC)c1NC(=O)COC(=O)c1cc(OC)c(OC)cc1OC	none (no result: MmCpn inh, CCT chaperon mod, S-ASM inh, PINK1 modulator, p53 reactivation)
Cc1sc(NC(=O)c2cccs2)c(C(c2cccnc2)N2CCOCC2)c1C (configuration not stated)	none (no result: MmCpn inh, CCT chaperon mod, S-ASM inh, PINK1 modulator, p53 reactivation)
Cc1ccc(NS(=O)(=O)c2ccc3[nH]c(=O)oc3c2)c(C)c1	ALOX12 inh 50.1µM!
